# Source: PubChem BioAssay (EPA / NIEHS)
# Several values for one entry are separate records, joined by “and”; a condition that tells them apart may be missing. Identical values can stand only once. Inconclusive results are not listed. More than one record can exist for a structure, and the calls need not agree. Activity calls are given as the source filed them. The calls were made as follows: active = hit-call score of the fitted dose curve at least 0.9, where 1 is the maximum; inconclusive = response in the unintended direction; inactive = score below 0.9.
# Molecular target: human Constitutive Androstane Receptor (CAR), NR1I3 (gene 9970) (UniProt Q14994)
# Sequence (Q14994 whole entry, looked up): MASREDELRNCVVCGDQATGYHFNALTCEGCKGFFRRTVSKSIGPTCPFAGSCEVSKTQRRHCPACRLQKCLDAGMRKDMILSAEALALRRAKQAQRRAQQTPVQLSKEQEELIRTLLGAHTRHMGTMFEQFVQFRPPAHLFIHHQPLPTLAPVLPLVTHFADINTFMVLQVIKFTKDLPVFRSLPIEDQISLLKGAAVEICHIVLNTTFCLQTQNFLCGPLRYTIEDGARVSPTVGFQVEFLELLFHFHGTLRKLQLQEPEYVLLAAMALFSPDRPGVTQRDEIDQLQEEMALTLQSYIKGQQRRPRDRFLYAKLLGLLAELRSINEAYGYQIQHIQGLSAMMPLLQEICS
# Assay: NVS_NR_hCAR_Antagonist: NovaScreen (NVS) Nuclear Receptor Binding Assay for human Constitutive Androstane Receptor Antagonism (CAR) (AID 2283344)
# Protocol: NVS_NR_hCAR_Antagonist is a biochemical, single-readout assay that uses extracted gene-proteins in a cell-free assay. Measurements were taken 1 hour after chemical dosing in a 384-well plate.NVS_NR_hCAR_Antagonist is one of one assay component(s) measured or calculated from the NVS_NR_hCAR_Antagonist assay. It is designed to make measurements of fluorescent resonance energy transfer, a form of binding reporter, as detected with fluorescent resonance energy transfer signals by Time-Resolved Fluorescence Resonance Energy Transfer (TR-FRET) technology.Data from the assay component NVS_NR_hCAR_Antagonist was analyzed into 1 assay endpoint. This assay endpoint, NVS_NR_hCAR_Antagonist, was analyzed in the positive analysis fitting direction relative to DMSO as the negative control and baseline of activity. Using a type of binding reporter, loss-of-signal activity can be used to understand changes in the binding as they relate to the gene NR1I3. Furthermore, this assay endpoint can be referred to as a primary readout, because the performed assay has only produced 1 assay endpoint. To generalize the intended target to other relatable targets, this assay endpoint is annotated to the nuclear receptor intended target family, where the subfamily is non-steroidal.
# Binding assays used specific radioligands (tritiated, iodinated) with non-radioactive competitive displacement ligands in agonist or antagonist protocols (as indicated) and various reference compounds and inhibitors to titrate specific binding to receptors and transporters. Most enzyme assays (CYPs, kinases, phosphatases, proteases, HDACs) used recombinant protein and specific substrates (fluorescence mostly, some colorimetric and radioactive) and inhibitors, followed by a biochemical separation of substrate and product. All assays for the biochemical HTS were initially run in duplicate at a single concentration (10 uM for CYP450 assays and 25 uM for all others). […] Each assay was run with positive and negative controls, and concurrent controls on every plate. The follow-up (secondary) screen tested active chemical-pairs in concentration series, as well as a few additional assays not tested in the primary screen, some selected negative inactives, and several cases re-run in the concentration series for confirmatory purposes.
SMILES,AC50,outcome
Oc1ccc(Cl)cc1Cc1ccccc1,9.68 µM (active) and 25.2 µM (active) and 25 µM (active),inactive
COc1nn(CSP(=S)(OC)OC)c(=O)s1,18.3 µM (active),–
O=[N+]([O-])c1c(Cl)c(Cl)c(Cl)c(Cl)c1Cl,–,inactive
CN1CSC(=S)N(C)C1,–,inactive
O=C1c2ccccc2C(=O)N1SC(Cl)(Cl)Cl,–,inactive
CCCN(CCC)c1c([N+](=O)[O-])cc(C(F)(F)F)cc1[N+](=O)[O-],–,inactive
CC(C)(C)C(O)C(Oc1ccc(Cl)cc1)n1cncn1 (stereo not given),–,inactive
CC[C@H](C)[C@H]1O[C@]2(C=C[C@@H]1C)C[C@@H]1C[C@@H](C/C=C(\C)[C@@H](O[C@H]3C[C@H](OC)[C@@H](O[C@H]4C[C@H](OC)[C@@H](O)[C@H](C)O4)[C@H](C)O3)[C@@H](C)/C=C/C=C3\CO[C@@H]4[C@H](O)C(C)=C[C@@H](C(=O)O1)[C@]34O)O2 (tested in a mixture with another compound),10.1 µM (active),–
COP(=S)(OC)Oc1ccc([N+](=O)[O-])cc1,–,inactive
CCCN(CCOc1c(Cl)cc(Cl)cc1Cl)C(=O)n1ccnc1,32 µM (active),–
N#Cc1c(Cl)c(Cl)c(Cl)c(C#N)c1Cl,–,inactive
CNC(=O)Oc1ccccc1OC(C)C,–,inactive
O=S1OCC2C(CO1)C1(Cl)C(Cl)=C(Cl)C2(Cl)C1(Cl)Cl (stereo not given),–,inactive
CC1(C)C(C=C(Cl)Cl)C1C(=O)OC(C#N)c1ccc(F)c(Oc2ccccc2)c1 (stereo not given),–,inactive
CNC(=O)/C=C(\C)OP(=O)(OC)OC,–,inactive
O=C(O)CCCOc1ccc(Cl)cc1Cl,–,inactive
CCOc1nc(NC)nc(NC(=O)NS(=O)(=O)c2ccccc2C(=O)OC)n1,–,inactive
Cc1cc(C)nc(NC(=O)NS(=O)(=O)c2ccccc2C(=O)OC2COC2)n1,–,inactive
CCOCN(C(=O)CCl)c1c(C)cccc1CC,13.9 µM (active),–
